# Assay outcomes: PubChem BioAssay, National Center for Advancing Translational Sciences (NCATS)
# aSyn yeast inh: rescues yeast growth from alpha-synuclein toxicity; Yeast expressing alpha-synuclein, growth rescue, BacTiter-Glo, 24 h; 370,000 tested, 0.14% active; Potency, µM (titrated, usually from 46.1 µM), inactives show top-dose growth rescue (activation), usual class: activators; AID 652106; also: % of control where 0% means no effect; nearly all actives have a fitted effect of over 65% in size
#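 Galactose-induced alpha-syn yeast (OD600=0.02, raffinose-pregrown) + pinned cpd, 24 hr, 30 deg C; growth by BacTiter-Glo luminescence. Growth restoration scores as activation.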
# FUS suppressor: suppressors of FUS proteinopathy in yeast; S. cerevisiae FUS-expressing, growth rescue, OD600, 24 h; Potency, µM (titrated, usually from 76.6 µM), hits mostly activators; 390,000 tested, 0.24% active; AID 1347120;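 also: plate controls were DMSO vehicle for no effect and reference control for full effect; nearly all actives have a fitted effect of over 55% in size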
#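 FUS-expressing yeast, raffinose-pregrown, induced in 2% galactose minimal medium at OD 0.005; compounds in a dilution series, 24hr at 30C. Growth restoration read as absorbance at 600 nm. CP55940 positive control, DMSO negative.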
# TDP-43 yeast inh: TDP-43 toxicity inhibition in yeast; TDP-43 expressing yeast growth rescue, BacTiter-Glo, 24 h; Potency, µM (doses to about 46.1 µM), for the others: top-dose growth rescue (activation), actives largely listed as activators; 410,000 tested, 1.8% active; also: % of control where 0% means no effect; nearly all actives have a fitted effect of over 50% in size
#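 In this qHTS, compounds that restore growth of yeast expressing TDP-43 appear as activators. Cells (OD600=0.02, galactose medium, raffinose-pregrown) are incubated with compound 24 hr at 30 deg C and growth is quantified by BacTiter-Glo.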
# Abeta rescue: A-beta toxicity reversal in yeast | yeast expressing A-beta42, growth rescue, OD600, 48 h; response scale: 0% DMSO, 100% iron-clioquinol control | Potency, µM (titrated, usually from 46.1 µM), usual class: activators | 410,000 tested, 0.063% active | AID 1347071; also: nearly all actives have a fitted effect of over 55% in size
#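 Yeast A-beta toxicity model in growth medium with pinned compounds, 48 h at 30 C; growth read as absorbance at 600 nm. Normalized to FeCl3/clioquinol equimolar mix (positive) and DMSO (negative).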
# * hit, by the source's call; i = inactive; ? = inconclusive; · = not tested or not shown; ! = not active in a repeat; [ ] = dose if it differs, or a comment. Rows were chosen to be rich in hits. Some 2.1% of all compounds tested hit in one or more screens of this group. Calls follow the shape of the dose curve; as a rule, active = well fitted curve in the direction sought with a large enough effect; inconclusive = small, poorly fitted or top-dose-only effect, or another doubt; inactive = no such curve, though single readings can be large; an effect the other way counts as inactive or inconclusive. Potency is read from the fitted curve at half-maximal effect.
SMILES,aSyn yeast inh,FUS suppressor,TDP-43 yeast inh,Abeta rescue
Cc1nc2ccc(Oc3ccccc3)cc2s1,-1%,i,28%,i
CCOC(=O)c1ccc(S(=O)(=O)Nc2cc(C(C)(C)C)no2)cc1,18%,i,13µM*,i
COc1ccc(OC)c(C2c3c(oc4ccc(C)cc4c3=O)C(=O)N2CCCN(C)C)c1 (configuration not stated),·,i,18%,i
COc1cc(C(O)c2nc(-c3cccc(C(F)(F)F)c3)cs2)ccc1F (configuration not stated),-38%,i,-71%,i
O=C(N/N=C/c1cc([N+](=O)[O-])cc(Br)c1O)C12CC3CCC(CC(C3)C1)C2,0%,i,4.5µM*,i
CCOc1ccc(-c2nn(-c3ccccc3)cc2C2NC(=O)NC(C)=C2C(=O)OC(C)C)cc1C (configuration not stated),6%,i,16%,i
CCOc1cc(C2Sc3ccccc3NC3=C2C(=O)c2ccccc23)ccc1O (configuration not stated),·,?,11µM*,i
c1ccc(-c2nnc3sc(C4CCCCC4)nn23)cc1,·,i,·,·
CCCn1nc(C(=O)Nc2nc(-c3ccccn3)cs2)c2ccccc2c1=O,-6%[1.84 µM],i,?,10µM*
O=C(c1ccc2c(c1)N(Cc1cccc(Cl)c1)C(=O)c1ccccc1S2(=O)=O)N1CCN(Cc2ccccc2)CC1,·,i,-13%,i
CC(C)Oc1ccc(C(=O)O)cc1,1%,i,13µM*,i
O=C(c1ccc(S(=O)(=O)Cc2cc(F)ccc2F)c([N+](=O)[O-])c1)N1CCOCC1,7%,i,20µM*,i
CC[C@H](CCC(=O)N(c1ccccc1)c1ccccc1)c1ccc(C)cc1,·,i,·,·
O=C1c2ccccc2NC(c2c(Cl)cccc2Cl)N1Cc1ccccc1 (configuration not stated),-10%,i,25µM*,i
CC(=O)CC[C@@H]1CC[C@]2(CCCN(C(=O)c3ccco3)C2)O1,·,i,·,·
O=C1CC(c2ccccc2)CC2=C1C=Nc1ccccc1N2 (configuration not stated),1%,i,0%,i
CCOC(=O)c1cnc(SC2CCc3ccccc3C2=O)nc1N (configuration not stated),5%,?,20µM*,i
CC(C)(C)c1ccc(C(=O)NNC(=S)NC(=O)c2cccnc2)cc1,11µM*,?,?,i
CCCOc1ccc(CC2C(=O)Nc3ccc(Br)cc32)cc1 (configuration not stated),·,i,-91%,i
COc1cccc(C2CC(c3cccs3)=NN2C(=O)c2ccco2)c1O (configuration not stated),?,i,25µM*,i
O=C1/C(=C/C=C/c2ccco2)SC(=S)N1c1ccc(O)cc1,21%,i,11µM*,i
Cc1ccc(C(=O)O/N=C(\N)c2ccc(Br)cc2)cc1C,-12%,i,?,i
Cc1sc2c(c1C)c(=O)n(Cc1ccccc1)c(=O)n2CC(=O)Nc1cccc(Cl)c1,·,i,-3%,i
O=C(CSC1=NS(=O)(=O)c2ccccc21)Nc1ccccc1,?,i,35µM*,i
CC(C)C[C@H](NC(=O)c1nc[nH]c1C(=O)NC1CCN(C(=O)OC(C)(C)C)CC1)C(=O)OC(C)(C)C,-3%,14µM*,2%,i
SMILES,aSyn yeast inh,FUS suppressor,TDP-43 yeast inh,Abeta rescue
COc1ccc(Cl)cc1NC(=O)Cn1ccn(-c2cc(C)cc(C)c2)c(=O)c1=O,·,?,8%,i
Cc1ccc(OCC(=O)OC2=C(C(=O)c3ccccc3)N(C)S(=O)(=O)c3ccccc32)cc1,·,i,-30%,i
CCC(C)c1ccc(NC(=S)NCCn2cc(Br)cn2)cc1 (configuration not stated),-1%,i,-3%[0.397 µM],10µM*
Cc1nc(-c2ccc(F)cc2)sc1CCNC(=O)Cc1ccc(F)cc1,·,i,?,i
COc1cc(OC)c(/C=C/c2nccc3ccccc23)c(OC)c1,-10%,·,·,·
Cc1ccc(O)c(Nc2nc3ccccc3c3nncn23)c1,·,i,25%,i
Cc1ccccc1NC(=O)c1c(NC(=O)c2ccncc2)sc2c1CCC(C(C)(C)C)C2 (configuration not stated),·,i,13%,i
CCc1ccc(C(=O)c2cn(CC(=O)Nc3ccc(OC)c(OC)c3)c3ccc(C)cc3c2=O)cc1,·,i,21%,i
COc1cccc2c1ncc1c(-c3ccc(C)cc3)nn(-c3cccc([N+](=O)[O-])c3)c12,·,i,2%,i
CCCc1cc(-c2n[nH]c(=S)n2CC)cs1,-9%,i,35µM*,i
CCOC(=O)CSc1nnc(CNc2ccc(Cl)cc2)n1-c1ccccc1,27%,i,?,i
O=C(NNC(=O)C(Cl)Cl)c1cnn(-c2ccccc2)c1C(F)(F)F,16µM*,i,-2%,i
CCCC1(C)C(C#N)(C#N)C1(C#N)C#N,15µM*,·,·,·
O=[N+]([O-])c1ccc(Sc2ccncn2)c([N+](=O)[O-])c1,2%,i,35µM*,i
COCCCCOc1cc2nc(N3CCCN(C)CC3)nc(NC3CCN(C)CC3)c2cc1OC,-7%,·,·,·
COC(=O)c1ccc(COc2ccc(F)cc2)o1,1%,i,23%,i
Cc1ccc(CNC(=O)C2CCN(c3ncnc4c3nc3n4CCCCC3)CC2)cc1,·,i,5%,i
CSc1ccccc1NC(=O)COc1ccc(Cl)cc1C,-13%,·,16µM*,i
CCOCCOC(=O)C(C)Oc1ccc(Oc2ncc(Cl)cc2Cl)cc1 (configuration not stated),-10%,·,-3%,i
CC(=O)c1cc(-c2ccc(F)cc2)n(CCC(=O)NC2CCCCC2)c1C,·,i,-5%,i
CN1/C(=C/C(=S)NC(=O)C2(C)CC2(Cl)Cl)C(C)(C)c2ccccc21 (configuration not stated),-7%,?,-11%[1.82 µM],10µM*
COc1ccccc1N1CCN(CCN(C(=O)c2ccc(F)cc2)c2ccccn2)CC1,14µM*!,i,18%,i
Cc1cccc(C(=O)N2CCC(=O)N(C(COCc3ccc(Cl)cc3)Cc3ccccc3)CC2)c1 (configuration not stated),?,?,35µM*,i
COc1cc2c(cc1OC)/C(=C/c1ccc(Cl)cc1)C(=O)OC2,13%,i,22µM*,i
COCCNC(=O)C1CCN(S(=O)(=O)c2ccc3c(c2)CCCN3C(C)=O)CC1,·,i,7%,i
SMILES,aSyn yeast inh,FUS suppressor,TDP-43 yeast inh,Abeta rescue
CC(=O)c1cccc(NC(=O)c2sc(-n3nc(C)c(Cc4ccccc4)c3C)nc2C)c1,·,i,13%,i
Cc1ccc(-n2cnc3cc(C(=O)NCCC4=CCCCC4)ccc32)c(C)c1,·,?,25µM*,i
O=C(O)c1ccc(C2CCCCC2)cn1,?,i,13µM*,i
NC(=S)N/N=C/c1cccc(/C=N/NC(N)=S)c1,-6%,i,-8%,i
COc1ccc(C(=O)NCCn2cc(SCc3cccc(F)c3)c3ccccc32)cc1OC,·,?,21%,i
O=C(NC1CC(=O)N(c2ccc(F)cc2)C1)C(c1ccccc1)c1ccccc1 (configuration not stated),·,i,-4%,i
C=CCNC(=S)NN=C1CCCCCCC1,-8%,i,-3%,8.9µM*
